# Rows were chosen to be rich in hits. Some 0.37% of all compounds tested hit in one or more screens of this group.
# Rac1 act GTP bind: alters GTP binding to activated mutant human Rac1; 0.11% of 190,000 active; GST-Rac1 activated beads, fluorescent GTP binding, flow cytometry; actives lie on both sides; 100% means binding = to untreated wells; AID 764; percent activity (GTP binding), % at 10 µM;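 active = GTP binding at least 20 percentage points away from the 100% baseline, in either direction, so actives lie on both sides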
# Rab7 wt GTP bind: modulators of GTP binding to dog Rab7 wildtype GTPase; AID 758; GTP binding activity (percent of control), % at 10 µM; 0.055% of 190,000 active; GST-Rab7 beads, fluorescent GTP binding, flow cytometry; actives lie on both sides; untreated = 100%, excess cold GTP = 0%;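 active = fluorescent GTP binding to Rab7 beads changed by at least 20 points from the 100% baseline, either direction, mostly lower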;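 note: median green fluorescence of bound Bodipy-FL-GTP per Rab7 bead population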
# Rac1 wt modul: alters GTP binding to wildtype human Rac1 | P63000 | GST-Rac1 beads, fluorescent GTP binding, flow cytometry; actives lie on both sides; 0 = cold GTP competed, 100 = untreated | GTP binding activity (% of control), % at 10 µM | 0.27% of 190,000 active;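 active = GTP binding activity at least 20 points away from the 100% control level, either lower or higher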
# HRas wt GTP bind: modulators of GTP binding to human HRas wildtype. GTP binding activity, % at 10 µM. GST-Ras wt beads, Bodipy-FL-GTP binding, flow cytometry; actives lie on both sides. 0.14% of 190,000 active;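 active = GTP binding activity at least 20% away from the 100% baseline, either lowered as inhibitor or raised as activator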;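 note: 0% = unlabeled GTP competition control and 100% = no-compound control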
# Target sequence (P01112 whole entry, looked up): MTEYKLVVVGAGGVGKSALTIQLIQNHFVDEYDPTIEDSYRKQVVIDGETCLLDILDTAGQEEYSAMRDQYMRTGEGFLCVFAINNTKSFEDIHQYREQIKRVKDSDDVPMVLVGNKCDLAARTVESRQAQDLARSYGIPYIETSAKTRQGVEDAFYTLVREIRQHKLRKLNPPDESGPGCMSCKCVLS
# Rab2 wt GTP: changes GTP binding to wildtype dog Rab2A, up or down; P61105; GST-Rab2 wt beads, Bodipy-GTP binding, flow cytometry; GTP binding activity, % at 10 µM; 0.19% of 190,000 active;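 active = GTP binding activity at least 20 points away from 100%, either lowered or raised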;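 note: 0% = beads with excess unlabeled GTP and 100% = no-compound control corrected for plate trend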
# Cdc42 wt: modulators (inhibitors or activators) of GTP binding to human Cdc42 wildtype | P60953 | GST-Cdc42 beads, Bodipy-GTP binding, flow cytometry; actives lie on both sides | percent activity (GTP binding), % at 10 µM | 0.2% of 190,000 active | AID 761;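 active = percent activity GTP binding at least 20 points away from the 100% baseline, either down as inhibitor or up as activator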;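 note: median bead fluorescence of bound Bodipy-FL-GTP at 100 nM; 0% = excess unlabeled GTP control and 100% = no compound control; below 100% means less GTP binding so inhibitor and above means activator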
# Target sequence (P60953 whole entry, looked up): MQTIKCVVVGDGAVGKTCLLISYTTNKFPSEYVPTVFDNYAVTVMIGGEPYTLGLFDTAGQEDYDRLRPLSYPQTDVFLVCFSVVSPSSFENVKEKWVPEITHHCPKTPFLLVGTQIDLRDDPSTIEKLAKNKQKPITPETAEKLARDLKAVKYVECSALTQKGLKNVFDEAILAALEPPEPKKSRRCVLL
# Active calls of the source: *; ? = inconclusive; [ ] = another dose, or the depositor's remark.
SMILES,Rac1 act GTP bind,Rab7 wt GTP bind,Rac1 wt modul,HRas wt GTP bind,Rab2 wt GTP,Cdc42 wt
CSc1cccc(NC(=S)N2CCC(N(C)C3CCCC3)CC2)c1,101,104,104,103,103,104
COc1cc2c(cc1OC)CN(CC(=O)Nc1ccc(Cl)c(S(=O)(=O)N(C)C)c1)CC2,93,100,96,96,96,95
COc1cccc(N=Nc2c(N)[nH]n3c(=O)cc(-c4ccccc4)nc23)c1,91,94,93,92,88,92
COc1ccc(C(=O)CC(Nc2ccc([N+](=O)[O-])cc2)c2ccc(Cl)cc2)cc1 (stereo unspecified),95,96,96,96,96,94
O=C(O)c1ccccc1C(=O)OCc1ccccc1,?,?,160*[activator],136*[activator],134*[activator],115
O=C(O)c1cccnc1SCc1cccc(Cl)c1,127*[activator],124*[activator],129*[activator],125*[activator],132*[activator],131*[activator]
COc1cc(Br)c(C2C(C#N)=C(N)Oc3n[nH]c(-c4cccnc4)c32)cc1OC (stereo unspecified),94,96,98,95,93,93
O=C(O)c1ccc(CSc2nnc(-c3cccnc3)n2-c2ccc(Br)cc2)cc1,93,100,97,97,96,94
COc1cc(/C=C(\C#N)c2nc3ccc(C)cc3[nH]2)cc([N+](=O)[O-])c1O,85,84,70*,83,77*,78*
CCN1CCN(CC(=O)N2N=C(c3ccc(OC)cc3)CC2c2ccc(OC)cc2)C(=O)C1=O (stereo unspecified),93,96,104,96,95,98
O=C(CN1C(=O)S/C(=C/c2cccnc2)C1=O)N1CCOCC1,91,88,94,78*,70*,83
CC(C)c1ccc(OCC(=O)NC2=NCCS2)cc1,95,97,105,99,97,97
COC(=O)c1ccc2nc(Nc3nc4c(F)cc(F)cc4s3)sc2c1,80,85,81,85,79*,82
CCOC(=O)c1cnc(SCc2ccc(C)cc2)nc1N,104,101,120*[activator],103,105,107
COc1ccccc1NS(=O)(=O)c1ccc2c(c1)n(C)c(=O)n2C,98,98,104,99,99,102
CC(C)CNS(=O)(=O)c1ccc(CCC(=O)Nc2ccc3c(c2)OCO3)cc1,96,102,101,102,102,102
COc1ccccc1N1C(=O)c2cccc3c(C(=O)O)ccc(c23)C1=O,98,103,114,103,103,106
COC(=O)C1=C(C)NC(=O)/C1=C\c1cc(C)n(-c2ccccc2C)c1C,99,102,102,101,100,102
Cn1c(=O)c2c(nc(N/N=C/c3ccco3)n2C)n(C)c1=O,85,90,74*,85,83,83
CC(C)C(NC(=O)OCc1ccccc1)C(=O)N1CCOCCOCCOCC1 (stereo unspecified),96,101,95,96,99,98
Cc1cc(=O)[nH]c2ccccc12,101,107,107,107,105,108
Nc1[nH]n2c(=O)c3c(nc2c1N=Nc1ccccc1)CCCC3,85,94,85,73*,71*,72*
Cc1ccccc1NC(=O)C1CCCN1S(=O)(=O)c1cccc2cccnc12 (stereo unspecified),111,109,128*[activator],113,113,117
Cc1ccnc(NS(=O)(=O)c2ccc(NC(=O)c3ccc([N+](=O)[O-])s3)cc2)n1,92,99,96,96,95,92
C#CCOCCOCCOCCNc1nc(N2CCN(C(=O)C([C@@H](C)CC)n3cc(C(N)Cc4ccc(O)cc4)nn3)CC2)nc(N2CCN(C(=O)[C@H](CCC(=O)O)n3cc(C(N)[C@H](C)CC)nn3)CC2)n1 (stereo partly specified),95,105,98,98,98,99
SMILES,Rac1 act GTP bind,Rab7 wt GTP bind,Rac1 wt modul,HRas wt GTP bind,Rab2 wt GTP,Cdc42 wt
COc1ccc(CNc2nc3ccccc3n2Cc2ccc(C)cc2)cc1OC,125*[activator],115,142*[activator],121*[activator],123*[activator],131*[activator]
Cc1sc2nc3c4ccccc4c(NCc4ccco4)nn3c(=O)c2c1C,85,87,83,76*,74*,75*
O=C(O)c1ccc(CNCc2ccc(F)cc2)cc1,80,94,83,86,85,79*
Clc1ccc(Cn2ncc3c(N4CCCC4)ncnc32)cc1,97,97,100,100,100,99
COc1cc(C(=O)Nc2cccc3ncccc23)cc(OC)c1OC,96,102,103,99,102,100
O=C(O)c1cc(N2N=C(C(F)(F)F)/C(=C/C=C/c3ccco3)C2=O)ccc1Cl,76*,90,84,85,83,79*
CCOC(=O)C1=C(N)OC2=C(C(=O)CCC2)C1c1ccco1 (stereo unspecified),92,98,94,97,101,94
CN(C(=O)Cc1c(C(=O)O)n(C)c2ccccc12)c1ccc(F)cc1,95,104,100,97,98,98
O=C(CCCCCNC(=O)c1ccccc1)N=Nc1c(O)[nH]c2c(Br)cc(Br)cc12,90,112,99,97,98,92
CCOC(=O)c1ccc(NC(=O)c2ccccc2[N+](=O)[O-])cc1,100,101,106,100,94,102
COc1cc(-c2cc(=O)c3c(O)cc(O)cc3o2)ccc1O,88,93,78*,83,83,82
COc1ccc(NC(=O)/C(Cl)=C(/Cl)S(=O)Cc2ccccc2Cl)cn1 (stereo unspecified),101,94,102,91,94,99
CC1(C(=O)NCc2ccc(Cl)c(Cl)c2)Oc2ccccc2NC1=O (stereo unspecified),96,92,95,94,95,96
Cc1ccc(/C=N/N(C)C2=NS(=O)(=O)c3ccccc32)o1,82,90,64*,66*,65*,64*
Cn1nc(C(=O)Nc2cccnc2)c2ccccc2c1=O,86,92,85,74*,69*,73*
CCN(CC)c1ccc2c(c1)oc(=O)c1c(Cl)cc(=O)oc12,78*,93,87,89,89,88
COc1ccc(C)cc1NC(=O)COC(C)=O,107,103,137*[activator],105,108,120*[activator]
